The list is not random: actives were taken first. Their share in the collection is about 2.2%.
S1P1 agonist: activates the human S1P1 receptor | Sphingosine 1-phosphate receptor 1 (Homo sapiens), P21453 | S1P1 agonist cell-based reporter assay | activation, % at 4.5 µM | 1.5% of 16,000 active; in the data active = activation above about 80%
rat GALR2 agon: agonists of rat galanin receptor 2 (GALR2); Galanin receptor type 2 (Rattus norvegicus), O08726; activation, % at 10 µM; 0.5% of 16,000 active; AID 833, 2007; cell-based GALR2 agonist screen; in the data active = activation above about 15%
Target sequence (O08726 whole entry, looked up): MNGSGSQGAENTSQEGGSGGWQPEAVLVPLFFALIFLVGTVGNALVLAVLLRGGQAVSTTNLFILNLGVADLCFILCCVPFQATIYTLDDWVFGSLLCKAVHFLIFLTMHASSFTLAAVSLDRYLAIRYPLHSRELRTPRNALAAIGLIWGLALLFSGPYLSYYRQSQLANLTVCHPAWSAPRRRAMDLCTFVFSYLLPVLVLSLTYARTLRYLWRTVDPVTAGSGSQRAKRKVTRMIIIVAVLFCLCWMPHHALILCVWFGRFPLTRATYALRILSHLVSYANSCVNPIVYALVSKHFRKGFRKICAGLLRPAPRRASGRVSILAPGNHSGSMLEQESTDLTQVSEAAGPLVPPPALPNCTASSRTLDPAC
Large screens that a line does not name were inactive.

Cc1nnsc1C(=O)Nc1ccccc1SCc1cccc(C(F)(F)F)c1	S1P1 agonist 88
Nc1nc(-c2ccc3c(c2)CCC3)cc(C(F)(F)F)n1	S1P1 agonist 83
Oc1c(Cl)cc(Cl)cc1/C=N/NC(=S)NC1CC2CCC1C2 (stereo unspecified)	rat GALR2 agon 51
C/C(=N\NC(=S)NC(C)(C)C)c1sc(-c2ncc(C(F)(F)F)cc2Cl)nc1C	rat GALR2 agon 19
NS(=O)(=O)c1ccc(N/N=C2\CSCc3ccccc32)c([N+](=O)[O-])c1	none
COc1ccc(S(=O)(=O)NNC(=O)c2ccc(N(C)C)cc2)cc1OC	none
CCOC(=O)/C(C#N)=C/Nc1nc2ccc(C)cc2s1	S1P1 agonist 87
Cc1nnsc1C(=O)Nc1ccccc1SCc1noc(-c2cccs2)n1	none
O=C(c1ccc(Cl)cc1)n1ccc(-c2cccc([N+](=O)[O-])c2)n1	rat GALR2 agon 26
COc1ccc(OC)c(NC(=O)C(=O)NC2CC(C)CC(C)(C)C2)c1 (stereo unspecified)	none
O=S(=O)(Nc1ccc2c(c1)OCCO2)c1csc(-c2cc(C(F)(F)F)on2)c1	S1P1 agonist 82
CCOc1cc(/C=N/N2C(=O)c3ccccc3C2=O)ccc1O	none
COC(=O)c1sccc1NS(=O)(=O)c1ccc(N2C(=O)CC3(CCCC3)C2=O)c(Cl)c1	none
N#C/C(=C\c1ccc(C#Cc2ccccc2)s1)C(=O)c1ccco1	rat GALR2 agon 16
CN(C)Nc1ccc([N+](=O)[O-])c(NN(C)C)c1C#N	S1P1 agonist 81
CSc1nn(-c2ccccc2)cc1/C(N)=N/OC(=O)c1cccs1	none
O=C(NC1CCN(c2nccc(C(F)(F)F)n2)CC1)c1ccco1	none
O=S(=O)(NCCSCc1csc2ccc(Cl)cc12)c1ccc(Cl)cc1	S1P1 agonist 90
CC(=O)Nc1cc2cc(NC(=O)c3c(-c4c(F)cccc4Cl)noc3C)ccc2oc1=O	none
O=C(Nc1ccc(F)cc1)C(F)(F)S(=O)(=O)c1ccccc1	none
O=S(=O)(c1cc(Br)c(Cl)s1)N1C=CC(C(F)(F)F)=NCC1	none
COc1ccc2nonc2c1	rat GALR2 agon 139
O=S(=O)(Nc1ccc(C(F)(F)F)cc1Cl)c1cc(Br)c(Cl)s1	S1P1 agonist 113
Clc1ccc(COc2ccc(-c3noc(C4CC4)n3)cc2)cc1	S1P1 agonist 101
COc1ccc(/C(C)=N/O)cc1CN1CCCC1	none
COc1ccc(Br)c(C(=O)NC(=S)Nc2ccc(F)cc2)c1	none
Cc1ccsc1/C=C/C(=O)O/N=C(\N)c1ccc(C(F)(F)F)cc1	S1P1 agonist 100
CCOC(=O)/C(C#N)=C/Nc1ccncc1	none
CCCc1c(C(=O)Nc2ncn[nH]2)cnn1-c1ccccc1	none
CC(=O)/C(=C\N(C)C)Sc1ccccn1	none
CCSc1ccc2c3c(cccc13)C(=O)N(Cc1ccccc1)C2=O	rat GALR2 agon 128
Cc1cc(NS(=O)(=O)c2ccc(NC(=S)NC(=O)/C=C/c3cccs3)cc2)no1	none
O=C(Cn1nnc(-c2cccs2)n1)NNC(=O)c1ccc(Cl)cc1	none
Fc1ccc(-n2nnnc2/C=C/N2CCCCC2)cc1	none
S=C(SCc1ncon1)N1CCOCC1	none
O=[N+]([O-])c1c(N2CCOCC2)ccc2nsnc12	rat GALR2 agon 55
Cc1noc(C)c1S(=O)(=O)N(Cc1ccccc1)C(C)C	rat GALR2 agon 47
COc1cc(C(=O)Oc2c(Cl)cc(Cl)cc2/C=N/NC(N)=S)cc(OC)c1OC	none
O=[N+]([O-])c1ccccc1SCc1csc2ccccc12	S1P1 agonist 98
O=C(CSCc1cccc2ccccc12)NNC(=O)c1ccccc1Cl	none
O=C1/C(=C/c2cccs2)CN(Cc2ccccc2)C/C1=C\c1cccs1	none
O=S(=O)(NCc1csc2ccc(Cl)cc12)c1ccc(C(F)(F)F)cc1	none
CCCc1c(C(=O)Nc2ccc3ccccc3n2)cnn1-c1ccccc1	S1P1 agonist 96
CC(C)(C)c1ccc(Oc2ncccc2[N+](=O)[O-])c(Cl)c1	none
C/C(=N\OC(=O)Nc1ccc(Cl)cc1)c1ccc[nH]1	none
CCCc1cnc(Oc2ncnc3cc(Cl)ccc23)nc1	none
CN(C)S(=O)(=O)Oc1ccc(-c2noc(C3CCC3)n2)cc1	none
O=C(CN1C(=O)c2ccccc2C1=O)NCc1ccsc1	none
O=S(=O)(Nc1ccc(Cl)cc1)c1ccc(-c2cc(C(F)(F)F)on2)s1	none
CN(C)C(=O)c1cc(-c2ccccc2)c(C(F)(F)F)s1	none
COc1ccc2[nH]c(=S)[nH]c2c1	none
Cc1[nH]n(C)c(=O)c1N=Nc1ccc(C(C)C)cc1	S1P1 agonist 102
O=S(=O)(O)c1ccc2[nH]c(=S)[nH]c2c1	rat GALR2 agon 60
COc1cc(N2CCCC2)c([N+](=O)[O-])cc1[N+](=O)[O-]	none
FC(F)(F)c1cc(-c2nsc(N3CCOCC3)n2)cc(C(F)(F)F)c1	rat GALR2 agon 22
O=c1oc2ccccc2c(O)c1C=Nc1ccc(Cl)cc1	none
CCOC(=O)/C(C#N)=C/c1ccc(OC)c(OC)c1	none
Nc1c(Cl)cc(C(=O)Nc2cc(Cl)c(Cl)cc2Cl)cc1Cl	rat GALR2 agon 17
O=[N+]([O-])c1cc(C(F)(F)F)cc([N+](=O)[O-])c1N1CCSCC1	S1P1 agonist 99
N#C/C(N=Cc1ccc(Cl)cc1)=C(\C#N)NC(=O)Nc1ccc(OC(F)(F)F)cc1	S1P1 agonist 100
CS(=O)(=O)CS(=O)(=O)Nc1cnccn1	none
O=C1c2cccc3c(Sc4ccccc4)ccc(c23)C(=O)N1NCCO	none
CCOc1ccccc1NC1=C(Cl)C(=O)c2ccccc2C1=O	none
COc1ccc2nsnc2c1	none
O=C(Nc1ccc(-c2nc3ccccc3s2)cc1)Nc1cc(F)cc2c1OCOC2	rat GALR2 agon 33
O=C(Nc1ccc(-c2nc3ccccc3s2)cc1)c1ccc2c(c1)CCO2	none
CSc1nnc(-c2csc(S(=O)(=O)Oc3cc(Cl)cc(Cl)c3)c2)n1C	none
Nc1nc(-c2ccc3c(c2)OCCCO3)cc(C(F)(F)F)n1	none
Nc1nsc2ccc([N+](=O)[O-])cc12	none
COc1ccc(N=Nc2cc(C)c(O)c(CN3CCCCC3)c2)cc1	S1P1 agonist 101
S=C(SCc1ncon1)N1CCCC1	S1P1 agonist 83
CCOC(=O)c1sc(-c2ncc(C(F)(F)F)cc2OCC)nc1C	none
Cc1oc(-c2ccc(Cl)cc2)cc1-c1ccn[nH]1	none
O=C(CS(=O)(=O)c1ccc(C(F)(F)F)cn1)NNC(=O)Nc1cccc(C(F)(F)F)c1	none
N#C/C(=C\c1ccco1)C(=O)c1ccco1	none
COc1ccc(N2C(=O)C=CC2=O)cc1OC	none
N#Cc1c(NCc2cccs2)ccc([N+](=O)[O-])c1NCc1cccs1	none
FC(F)(F)c1cc(N=NN2CCOCC2)cc(C(F)(F)F)c1	none
N/C(=N\OC(=O)c1cccc(C(F)(F)F)c1)C1CSCCS1 (stereo unspecified)	none
CC(C)(C)CN/C(C#N)=C(\N)C#N	S1P1 agonist 106
Cc1cc(C(=O)NNC(=O)C2CCN(c3nccc(C(F)(F)F)n3)CC2)nn1C(C)(C)C	none
Cc1ccc2[nH]c3c(c2c1)CCCCC3	none
COCCCN=C(Nc1cc(C)c(C)cc1C)SC	none
OCCCNNC(=S)Nc1ccc(Cl)cc1Cl	none
O=C(NC(=O)c1csc([N+](=O)[O-])c1)Nc1ccccc1C(F)(F)F	none
Cc1nn(-c2ccccc2)c(C)c1C(=O)O/N=C(\N)c1ccccc1	none
O=C(CSc1ssc(=S)c1-c1ccccc1)Nc1ccc(F)c(F)c1F	none
CC(C)[C@@H](N)C(O)(c1ccccc1)c1ccccc1	none
